Test results from PubChem BioAssay.
The source made the active and inactive calls. Unless noted, how the calls were made is not given here.

Key:
[1] = tested on: XIP peptide (Xip251-270) binding; test: small-molecule binders of XIP peptide, primary screen, biochemical, small-molecule microarray, fluorescence 635/667 nm, 0.1 µg/mL protein (AID 1182); details: fluorescent protein binding, 635 nm, higher = more signal, called active from +8 up or from −8 down
XIP peptide (Xip251-270) = test: small-molecule binders of XIP peptide, primary screen, biochemical, small-molecule microarray, fluorescence 635/667 nm, 0.5 µg/mL protein (AID 1183); details: small-molecule microarray binding, fluorescence 635 nm; higher = more signal
[2] = Plasmodium falciparum growth inhibition, primary screen, strain 3D7, DAPI fluorescence, 100 nL (AID 1184);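 further: parasites grown inside human red blood cells in medium with human serum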; details: P. falciparum 3D7 growth, 3 d, higher = more signal
[3] = target: Homeobox protein Hox-A13 (Mus musculus) (UniProt Q62424); test: inhibitors of HoxA13-DNA binding, primary screen, biochemical, fluorescence polarization, labeled oligonucleotide (AID 1185); details: 15 min, higher = more signal, called active from +8 up or from −8 down
[4] = inhibitors of hydroxyurea-induced Chk1 phosphorylation, primary screen, imaging, HeLa, phospho-Chk1 antibody, percent positive cells (AID 1186); details: hydroxyurea-induced phospho-Chk1 immunofluorescence imaging, higher = more signal
[5] = inhibitors of hydroxyurea-induced Chk1 phosphorylation, primary screen, imaging, HeLa, phospho-Chk1 nuclear intensity (AID 1187); details: hydroxyurea-induced phospho-Chk1 immunofluorescence imaging, higher = more signal

Homeobox protein Hox-A13 (Mus musculus), sequence (Q62424 whole entry, looked up): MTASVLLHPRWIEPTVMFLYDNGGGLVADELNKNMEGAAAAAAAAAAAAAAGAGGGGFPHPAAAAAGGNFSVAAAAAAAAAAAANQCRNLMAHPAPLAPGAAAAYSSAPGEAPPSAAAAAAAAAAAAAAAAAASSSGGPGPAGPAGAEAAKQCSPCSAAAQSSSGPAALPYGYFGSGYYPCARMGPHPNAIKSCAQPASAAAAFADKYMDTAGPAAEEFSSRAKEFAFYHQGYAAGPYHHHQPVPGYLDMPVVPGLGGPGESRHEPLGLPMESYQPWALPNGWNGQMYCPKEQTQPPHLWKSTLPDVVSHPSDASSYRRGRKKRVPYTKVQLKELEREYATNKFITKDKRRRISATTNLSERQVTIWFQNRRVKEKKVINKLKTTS

Row | Structure (SMILES) | composite z-score [1] | composite z-score (XIP peptide (Xip251-270)) | z-score [2] | z-score [3] | z-score [4] | z-score [5]
1 | Cc1c(NC(=O)CC#N)c(=O)n(-c2ccccc2)n1C | 0.248 (inactive) | 0.0029 | -0.0049 | -0.631 (inactive) | 0.123 (inactive) | 0.239 (inactive)
2 | O=C1OCCC=C[C@H]2OC34C=CCN(c5ccc6ccccc6c5)C(=O)[C@H]3N(CCCCCO)C(=O)[C@@H]4C12 (stereo partly specified) | 0.427 (inactive) | 0.385 | 0.405 | -5.5 (inactive) | -0.202 (inactive) | 0.891 (inactive)
3 | CC1CC/C=C\[C@H]2OC34C=CCN(Cc5ccccc5)C(=O)[C@H]3N(CCCCCO)C(=O)[C@@H]4C2C(=O)O1 (stereo partly specified) | -0.0864 (inactive) | 0.525 | 1.65 | -5.11 (inactive) | -0.0458 (inactive) | -0.0669 (inactive)
4 | CC(C)(C)OC(=O)CC[C@]1(C(=O)N2CCCCC2)N=C(c2ccc(OCCCO)cc2)O[C@H]1c1ccccc1N=[N+]=[N-] | 0.282 (inactive) | 0.71 | -1.75 | -2.92 (inactive) | -0.0036 (inactive) | 0.212 (inactive)
5 | COC(=O)[C@]1(Cc2ccccc2N=[N+]=[N-])N=C(c2ccc(OCCCO)cc2)O[C@@H]1c1ccccc1N=[N+]=[N-] | 0.404 (inactive) | 0.614 | -2.09 | -2.31 (inactive) | -0.53 (inactive) | -0.923 (inactive)
6 | COCCOC(=O)N1C(=O)[C@@]2(c3cc(C#CCNC(N)=O)ccc31)[C@H](c1ccc(O)cc1)N1[C@H](c3ccccc3)[C@H](c3ccccc3)OC(=O)[C@H]1[C@@H]2C(=O)Nc1nc2ccccc2s1 | -0.236 (inactive) | -0.132 | 0.0446 | -0.523 (inactive) | -0.373 (inactive) | -0.669 (inactive)
7 | CC(C)c1ccc(NN2C(C(O)c3c(F)cccc3Cl)C=CC3C(=O)N(c4ccccc4)C(=O)C32)cc1 (stereo unspecified) | 0.38 (inactive) | 0.748 | -0.668 | -1.64 (inactive) | 0.561 (inactive) | 0.539 (inactive)
8 | O=C(CS)NCCCCCCNC(=O)[C@H]1C[C@H]2C(=O)NCC(=O)N2[C@H]1c1ccc(O)cc1 | 0.545 (inactive) | 0.832 | 0.509 | -2.43 (inactive) | 0.419 (inactive) | 0.37 (inactive)
9 | COc1ccc(C(O)C2C=CC3C(=O)N(C)C(=O)C3N2Nc2ccccc2)cc1OCc1ccccc1 (stereo unspecified) | 0.492 (inactive) | 0.879 | 0.039 | -4.69 (inactive) | 0.593 (inactive) | 0.344 (inactive)
10 | CC(=O)NCCCC[C@@H]1NC(=O)[C@@H]2C[C@H](C(=O)NCCCCCCNC(=O)CS)[C@H](c3ccc(O)cc3)N2C1=O | 0.757 (inactive) | 0.596 | 0.648 | -5.16 (inactive) | 0.34 (inactive) | 0.0918 (inactive)
11 | COC(=O)[C@@]1(Cc2ccc(OC)cc2)[C@H]2c3cc(C(=O)N(C)C)n(Cc4c(OC)[nH]cc(C)c4=O)c3C[C@H]2CN1C(=O)c1ccccc1 | -0.378 (inactive) | 0.523 | -1.44 | -5.46 (inactive) | 0.324 (inactive) | -0.208 (inactive)
12 | CCCN1C(=O)[C@@]2(CCC(=O)OC(C)(C)C)N=C(c3ccc(OCCCO)cc3)O[C@H]2c2ccccc21 | 0.317 (inactive) | 0.563 | -2.31 | -3.53 (inactive) | -0.0458 (inactive) | 0.261 (inactive)
13 | CCOC(=O)C[C@H]1[C@H](OC(=O)c2ccc(-c3ccccc3)cc2)[C@@H](NC(=O)c2ccc3ccccc3c2)c2cc(OCCCO)ccc2N1C(=O)Cc1ccc(OC)cc1 | -0.341 (inactive) | -0.0332 | -0.884 | -1.89 (inactive) | -0.192 (inactive) | 0.0873 (inactive)
14 | Cc1ccc(S[C@]2(C(=O)NCCN3CCOCC3)CC(=O)N(Cc3cc(C(F)(F)F)cc(C(F)(F)F)c3)[C@@H]2c2ccc(CO)cc2I)cc1 | 0.476 (inactive) | 0.241 | 0.439 | -2.98 (inactive) | -0.064 (inactive) | -0.0538 (inactive)
15 | Cc1ccc([C@H]2C(C(=O)O)=C[C@@H](C)N2S(=O)(=O)c2ccc(C)cc2)cc1 | 1.78 (inactive) | -0.43 | 0.159 | -3.09 (inactive) | 0.502 (inactive) | 0.176 (inactive)
16 | CCOC(=O)C[C@H]1[C@H](OC(=O)c2ccc(-c3ccccc3)cc2)[C@@H](NC(=O)c2ccc(-c3ccccc3)cc2)c2cc(OCCCO)ccc2N1C(=O)Cc1ccc(OC)cc1 | -0.548 (inactive) | -0.057 | 0.555 | -1.54 (inactive) | -0.0323 (inactive) | 0.107 (inactive)
17 | CCCCCCCCCCC(O)C1C=CC2C(=O)N(Cc3ccccc3)C(=O)C2N1n1cnnc1 (stereo unspecified) | 0.109 (inactive) | 0.609 | -1.08 | -2.2 (inactive) | 0.577 (inactive) | -0.034 (inactive)
18 | O=C1OCC=C[C@H]2OC34C=CCN(c5ccc6ccccc6c5)C(=O)[C@H]3N(CCCO)C(=O)[C@@H]4[C@@H]12 (stereo partly specified) | 0.185 (inactive) | 1.03 | -1.94 | -2.03 (inactive) | -0.114 (inactive) | -0.226 (inactive)
19 | CC(C)C[C@@H]1NC(=O)[C@@H]2C[C@H](C(=O)NCCCCCC[N+](C)(C)C)[C@H](c3ccc(O)cc3)N2C1=O | 1.5 (inactive) | 0.535 | 0.727 | -2.3 (inactive) | -0.525 (inactive) | -0.124 (inactive)
20 | COc1ccc(CCNC(=O)[C@@]2(Sc3ccc(C)cc3)CC(=O)N(Cc3ccccc3Cl)[C@@H]2c2ccc(CO)cc2I)cc1 | 0.259 (inactive) | 0.391 | -0.694 | -2.24 (inactive) | 0.351 (inactive) | 0.606 (inactive)
21 | CN1CCC(CCCO)=CC1c1ccc(CN2CCCC2)cc1 (stereo unspecified) | 0.426 (inactive) | 0.506 | -1.18 | -2.07 (inactive) | 0.56 (inactive) | 0.903 (inactive)
22 | CC(C)C[C@@H]1NC(=O)[C@H]2C[C@@H](C(=O)NCCCCCCNC(=O)CS)[C@@H](c3cccc(OCCO)c3)N2C1=O | 0.821 (inactive) | 0.792 | -0.0202 | -2.77 (inactive) | 0.0162 (inactive) | 0.12 (inactive)
23 | COc1cc2c(cc1O)C(C)N(Cc1cccc(OC(F)(F)F)c1)CC2 (stereo unspecified) | 0.714 (inactive) | 0.907 | -2.03 | -3.46 (inactive) | 0.0708 (inactive) | -0.033 (inactive)
24 | COC(=O)C(CC#Cc1ccc2c(c1)[C@]1(C(=O)N2)[C@H](c2ccc(OCCO)cc2)N2[C@H](c3ccccc3)[C@H](c3ccccc3)OC(=O)[C@H]2[C@@H]1C(=O)NC[C@H](O)c1ccccc1)C(=O)OC | 1.14 (inactive) | 0.836 | -1.79 | -0.715 (inactive) | 0.0415 (inactive) | 0.364 (inactive)
25 | CN1C=C(C(=O)OCCS(C)(=O)=O)C(C(=O)OCCS(C)(=O)=O)=CC(CCCO)=CC1C1CC1 (stereo unspecified) | 1.7 (inactive) | 0.01 | -0.766 | -5.26 (inactive) | -1.31 (inactive) | -0.118 (inactive)
26 | CCCNC(=O)[C@@]1(c2ccc([N+](=O)[O-])cc2)CC(=O)N(CC23CC4CC(CC(C4)C2)C3)[C@@H]1c1ccc(CO)cc1 | 0.462 (inactive) | 0.424 | 0.0816 | -4.89 (inactive) | -0.29 (inactive) | -0.683 (inactive)
